In the supplement of paper PMC10681739 one finds ETS1 binding intensity data, which are given here for 40 sequences.

This test concerns the target T1, ETS1 (UniProt P14921).
T1 sequence: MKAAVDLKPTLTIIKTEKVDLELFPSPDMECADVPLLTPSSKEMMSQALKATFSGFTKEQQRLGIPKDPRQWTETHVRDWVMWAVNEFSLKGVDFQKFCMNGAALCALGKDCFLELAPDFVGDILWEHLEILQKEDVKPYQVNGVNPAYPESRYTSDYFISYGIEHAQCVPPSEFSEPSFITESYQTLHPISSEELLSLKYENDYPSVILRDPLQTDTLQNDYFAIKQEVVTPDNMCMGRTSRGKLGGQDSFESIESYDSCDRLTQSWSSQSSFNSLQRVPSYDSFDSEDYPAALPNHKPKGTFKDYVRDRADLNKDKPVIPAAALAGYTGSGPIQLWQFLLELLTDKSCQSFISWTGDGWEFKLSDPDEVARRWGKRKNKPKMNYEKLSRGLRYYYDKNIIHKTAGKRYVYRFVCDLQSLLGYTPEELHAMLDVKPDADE
The test can be described thus: ETS1 binding intensity (PBM fluorescence) in presence of RUNX1, normalised to ETS1-only experiment (arbitrary fluorescence units); higher = stronger binding. Conditions: ETS1 concentration 1 nM; RUNX1 concentration 25 nM. As for the experimental part: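 Cooperative genomic-context PBM: 36-bp genomic probes with neighbouring ETS1 and RUNX1 sites, double-stranded on Agilent 4x180k arrays. Full-length recombinant human ETS1 (1 nM) was incubated alone or with RUNX1 (25 nM) and detected with anti-ETS1 antibody plus Alexa488 secondary. Value is the median fluorescence intensity over 4 replicate spots; the ETS1+RUNX1 data were normalised to the ETS1-only data using probes without RUNX1 sites. The 36-bp variable region sits on the array probe with constant linker/primer flanks that are not printed.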
For GGCAAACAGGAAACACTCCCAGGGCTGTGGGCTCCT, the ETS1 binding intensity stood at 1790.
For GGGGAAGAGGAAGCTGTGTCCGCGGTGCAAGGGGTT, the ETS1 binding intensity turned out to be 542.
The value for TGGCGGGAGAACTTCCCCCTGTGCGGTCGCGACGTG was 533; that for TGCCCAGTACTTCCTCTTGTGGGGGAGCACAACTTG was 424; that for CTCACTTCCCCGGCAGCTCCCTCGCCCCGACCGCAG was 479.
The value for ATGGCGGAGCGGAAGTCCCAGCCACAACGCGAAAAG was 5670; that for GGGGCTCCGCAGGAAGTAGGGCTCCCACAACTTTGC was 2310; that for CCGGTCCGCTCGCCGGAAATGCGGGCTCTCCTGCCG was 10400.
With GGCGGAAGCTGCCGCTGCCTTGCGCCCCCACACACG, the ETS1 binding intensity was determined as 685.
The value for GCCATCCAGGAAGTACAGACTCCCTGACCGCACTGA was 5400.
With GTGGCGAAAGTGCGGATGCGAAACCGCTGGCTCGGC, the ETS1 binding intensity was 1060.
The same measure for AGCCACGGACTTCCGCCTACAGGTCGCCGCAGGTCC: 882.
Regarding TTCTGTAGCTTAGGATGTGGGTTTCTTTGTTTCTGA, the ETS1 binding intensity was 1020.
The value for CGACGTCACTTCCGCTGGTTCAAGCACCGCGAGACT was 1500.
For the sequence CCACTCCAGGAAACTCCTCCAGGTGAGCCCACAACT, the ETS1 binding intensity is 474.
The same measure for ACAGATAGTGATATCCTGTGGTCAATTCCCTCCCCT: 951.
The value for CCCTCACCCCAGCTTTCCTGTGGTTAACCAAACCCC was 822; that for GTTGGGCTTTGAGGATGTGGGTTCTAGAAGTTTACA was 2120; that for GGCTTTTCCGGGATCCCTTTCGCCTCATCACCGCAG was 301.
The same measure for CACTTCCTATCGCTACATAACAAATTACCACAGACT: 642.
Turning to TACACTCCCACATCCGCTGCGGCGCAACTCACAACA, the ETS1 binding intensity was found to be 1260.
The value for ACGGTGTGTCTCATTTCCTGTGGGTAACAGGCACCA was 3240; that for GTTCATCCAGGAAACCCCAACCCAGTGCCGCAGTAT was 464; that for CCACCCTCCGTCCGGCCGCGACCGCGAGGAGGAAGA was 1060.
With CAGAGACACCTGCGGAAGCCACAGGGAGGTCACAGA, the ETS1 binding intensity came out at 613.
The same measure for CTCTCTGGGCGGAAGGAACGCGGTCACCCTGAGAAA: 968; for CTTCAAAGTCAGGAAACCGTTAAACCACACTGCATC: 1910; for CCTCCAGGAAGCGATAAGTGACTGTGGTGGAGAGAG: 620.
The same measure for GACAAAACACAGAAAGGAAGTGGTCAACTATTGCAC: 4930; for GGTTTTGGTAGGAAGGAAAGTGGTTTTCATAGGAAG: 598.
The same measure for GTTGGGGTGCGTGTAGGATGTGGTCTGGGATGATTA: 2610; for AGCACTTCCGTTTGGGCAGGGCTGCGGGCCGGAGGG: 831; for GGGAGGCCCCATCCTGTGTGGCTGTGGCTTTTGCCT: 451.
Regarding TAAGTGAATTTCCTGCCCGCCTCCGCCCACAGCGTA, the ETS1 binding intensity is 744.
On to TCTCTCTACGGAAGCTGGTAGGGCTGTGGGTGCTTC, for which the ETS1 binding intensity was 810.
The same measure for TTTTCCGACGGAAGCCTTACTGCCGCAAACGTCACT: 503; for TCCTCCCACGGGAAGTGCCGTAGGACCGCAGCCCGA: 1170; for GCGGAGGGAAGCGGAAATACTTGCGGTGGGGGCGAC: 19400.
The same measure for AAATACCAGCCCACTTCCTGTGGCTTTGATCTGCAG: 3340; for AGCACCCGGAAGTCGGAGCTGCGCACGCACCGCGGG: 1910.
